How the values were obtained:
Test in all cases: DAPPL (digital affinity profiling via proximity ligation, sequencing); 10 mM Tris-HCl pH 7.5, 50 mM NaCl, 1 mM DTT, 4% glycerol, room temperature, 30 min; GST-TFs on glutathione beads, 16-mer random dsDNA library, 0.1% formaldehyde crosslink after washing; high values mean tight binding
Conditions in all cases: protein: recombinant; tags: N-terminal GST; dsDNA, one strand shown
FEV = target: T1, FEV (Homo sapiens, UniProt Q99581 1-238)
T1 sequence: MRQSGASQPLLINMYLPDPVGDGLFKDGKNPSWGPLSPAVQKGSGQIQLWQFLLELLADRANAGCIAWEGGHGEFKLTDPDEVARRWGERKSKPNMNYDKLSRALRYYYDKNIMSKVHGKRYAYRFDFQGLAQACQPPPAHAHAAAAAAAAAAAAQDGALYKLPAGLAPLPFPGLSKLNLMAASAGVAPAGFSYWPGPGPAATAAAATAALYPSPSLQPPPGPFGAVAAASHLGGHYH
Procedure, shortened: (§1)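 Beads coated with glutathione captured GST-fused human transcription factors that had been expressed in yeast, and the factors were then given DNA barcodes and pooled with a tag-only sample. The pools were incubated with 200 nmole of a random double-stranded 16-mer DNA library in Tris/NaCl/DTT/glycerol buffer for 30 min at room temperature, washed, crosslinked with 0.1% formaldehyde and proximity-ligated with BsaI/T4 ligase at 37 °C for 1 h. PCR amplification and Illumina NextSeq500 sequencing came last. Binding signal is each hexamer's read frequency for a factor divided by its frequency for the tag-only sample.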

ETV5 = ETV5 (Homo sapiens, UniProt P41161 1-510)
Procedure, shortened: as §1

SPIC = target: T2, SPIC (Homo sapiens, UniProt Q8N5J4 1-248)
T2 sequence: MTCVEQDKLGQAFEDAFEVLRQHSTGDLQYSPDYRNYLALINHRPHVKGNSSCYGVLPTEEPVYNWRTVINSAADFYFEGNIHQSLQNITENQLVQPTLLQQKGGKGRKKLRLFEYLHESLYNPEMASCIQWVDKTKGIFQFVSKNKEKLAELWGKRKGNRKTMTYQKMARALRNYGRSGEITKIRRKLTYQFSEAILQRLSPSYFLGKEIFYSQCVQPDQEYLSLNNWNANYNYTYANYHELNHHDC
Procedure, shortened: as §1

ELF4 = ELF4 (Homo sapiens, UniProt Q99607 1-663)
Procedure, shortened: as §1

ELK4 = target: T3, ELK4 (Homo sapiens, UniProt P28324-2 1-405)
T3 sequence: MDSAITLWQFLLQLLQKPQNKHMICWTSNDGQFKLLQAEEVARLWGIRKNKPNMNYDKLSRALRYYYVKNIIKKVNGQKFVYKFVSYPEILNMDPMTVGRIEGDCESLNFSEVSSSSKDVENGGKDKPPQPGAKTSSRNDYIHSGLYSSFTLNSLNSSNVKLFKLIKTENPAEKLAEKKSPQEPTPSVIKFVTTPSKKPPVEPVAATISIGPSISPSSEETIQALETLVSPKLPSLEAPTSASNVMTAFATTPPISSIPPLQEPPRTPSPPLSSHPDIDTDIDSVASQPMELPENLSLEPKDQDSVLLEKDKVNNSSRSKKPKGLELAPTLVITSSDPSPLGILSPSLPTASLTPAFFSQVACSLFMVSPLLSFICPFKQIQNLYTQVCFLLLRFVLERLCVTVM
Procedure, shortened: as §1

ETV2 = target: T4, ETV2 (Homo sapiens, UniProt O00321 1-342)
T4 sequence: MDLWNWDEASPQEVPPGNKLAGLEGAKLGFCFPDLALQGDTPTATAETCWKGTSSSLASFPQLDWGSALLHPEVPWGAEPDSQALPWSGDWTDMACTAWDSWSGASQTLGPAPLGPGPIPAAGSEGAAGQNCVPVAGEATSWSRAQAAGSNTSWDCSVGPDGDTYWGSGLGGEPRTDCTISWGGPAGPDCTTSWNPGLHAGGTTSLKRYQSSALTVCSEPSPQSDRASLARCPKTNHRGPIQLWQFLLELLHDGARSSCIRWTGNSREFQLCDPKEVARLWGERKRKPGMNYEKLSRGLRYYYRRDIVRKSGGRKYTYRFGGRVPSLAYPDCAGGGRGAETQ
Procedure, shortened: as §1

ELF3 = target: T5, ELF3 (Homo sapiens, UniProt P78545 1-371)
T5 sequence: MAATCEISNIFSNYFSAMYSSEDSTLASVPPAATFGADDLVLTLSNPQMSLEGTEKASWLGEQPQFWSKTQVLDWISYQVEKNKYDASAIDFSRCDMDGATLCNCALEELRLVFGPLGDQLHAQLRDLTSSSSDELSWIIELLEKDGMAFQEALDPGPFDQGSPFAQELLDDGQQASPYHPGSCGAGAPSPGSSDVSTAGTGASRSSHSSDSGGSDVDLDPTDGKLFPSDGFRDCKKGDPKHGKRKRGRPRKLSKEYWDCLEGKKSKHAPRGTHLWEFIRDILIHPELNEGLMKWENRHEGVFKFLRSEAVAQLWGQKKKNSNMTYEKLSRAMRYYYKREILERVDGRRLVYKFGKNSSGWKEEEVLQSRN
Procedure, shortened: as §1

ETV1 = ETV1 (Homo sapiens, UniProt P50549 1-477)
Procedure, shortened: as §1

ERF = target: T6, ERF (Homo sapiens, UniProt P50548 1-548)
T6 sequence: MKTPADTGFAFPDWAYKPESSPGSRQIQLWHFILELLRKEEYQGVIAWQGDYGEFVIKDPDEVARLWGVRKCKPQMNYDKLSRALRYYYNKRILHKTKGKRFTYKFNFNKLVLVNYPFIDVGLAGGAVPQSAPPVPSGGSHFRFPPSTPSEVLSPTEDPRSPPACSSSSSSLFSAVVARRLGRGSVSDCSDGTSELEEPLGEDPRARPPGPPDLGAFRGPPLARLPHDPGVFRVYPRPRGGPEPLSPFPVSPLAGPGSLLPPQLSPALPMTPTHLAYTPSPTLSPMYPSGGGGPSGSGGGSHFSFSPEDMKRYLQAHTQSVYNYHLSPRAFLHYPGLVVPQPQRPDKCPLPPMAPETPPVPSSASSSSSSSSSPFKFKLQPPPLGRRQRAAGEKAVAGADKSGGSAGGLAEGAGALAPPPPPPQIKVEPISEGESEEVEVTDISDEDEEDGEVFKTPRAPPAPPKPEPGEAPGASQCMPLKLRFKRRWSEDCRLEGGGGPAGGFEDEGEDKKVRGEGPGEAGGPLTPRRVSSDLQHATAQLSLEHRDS
Procedure, shortened: as §1

ETV3L = target: T7, ETV3L (Homo sapiens, UniProt Q6ZN32 1-361)
T7 sequence: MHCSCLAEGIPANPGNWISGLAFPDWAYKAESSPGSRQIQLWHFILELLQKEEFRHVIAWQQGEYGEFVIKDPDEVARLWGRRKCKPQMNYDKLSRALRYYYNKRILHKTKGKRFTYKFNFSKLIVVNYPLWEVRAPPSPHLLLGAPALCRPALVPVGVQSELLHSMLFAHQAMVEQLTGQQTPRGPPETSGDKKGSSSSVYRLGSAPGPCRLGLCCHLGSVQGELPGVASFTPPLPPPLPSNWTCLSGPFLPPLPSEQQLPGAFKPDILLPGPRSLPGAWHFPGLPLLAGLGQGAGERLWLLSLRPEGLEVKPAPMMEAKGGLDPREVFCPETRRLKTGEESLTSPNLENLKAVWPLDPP
Procedure, shortened: as §1

ETS2 = target: T8, ETS2 (Homo sapiens, UniProt P15036 1-469)
T8 sequence: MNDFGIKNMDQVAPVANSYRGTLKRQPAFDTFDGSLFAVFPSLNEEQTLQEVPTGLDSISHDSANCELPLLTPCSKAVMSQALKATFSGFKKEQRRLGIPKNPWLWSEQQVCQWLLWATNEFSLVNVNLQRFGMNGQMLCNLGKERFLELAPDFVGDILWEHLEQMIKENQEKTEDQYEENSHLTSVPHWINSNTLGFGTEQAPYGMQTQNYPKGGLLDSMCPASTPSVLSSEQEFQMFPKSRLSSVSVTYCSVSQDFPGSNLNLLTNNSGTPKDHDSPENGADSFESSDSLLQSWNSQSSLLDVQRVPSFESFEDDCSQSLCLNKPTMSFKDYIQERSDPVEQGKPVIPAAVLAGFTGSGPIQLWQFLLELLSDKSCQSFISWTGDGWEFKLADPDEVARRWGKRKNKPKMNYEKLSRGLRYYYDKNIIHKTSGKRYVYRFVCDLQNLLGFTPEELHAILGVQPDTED
Procedure, shortened: as §1

SPDEF = target: T9, SPDEF (Homo sapiens, UniProt O95238 1-335)
T9 sequence: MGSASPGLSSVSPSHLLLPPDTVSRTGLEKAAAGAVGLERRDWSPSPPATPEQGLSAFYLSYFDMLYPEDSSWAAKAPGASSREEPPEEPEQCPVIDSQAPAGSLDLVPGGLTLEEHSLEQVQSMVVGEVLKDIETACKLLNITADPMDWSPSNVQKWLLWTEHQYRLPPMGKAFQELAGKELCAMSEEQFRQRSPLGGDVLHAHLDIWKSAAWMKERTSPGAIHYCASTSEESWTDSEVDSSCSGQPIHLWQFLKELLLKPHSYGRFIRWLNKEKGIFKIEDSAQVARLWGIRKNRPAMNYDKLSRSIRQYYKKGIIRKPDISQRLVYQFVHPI
Procedure, shortened: as §1

ETV7 = target: T10, ETV7 (Homo sapiens, UniProt Q9Y603 1-341)
T10 sequence: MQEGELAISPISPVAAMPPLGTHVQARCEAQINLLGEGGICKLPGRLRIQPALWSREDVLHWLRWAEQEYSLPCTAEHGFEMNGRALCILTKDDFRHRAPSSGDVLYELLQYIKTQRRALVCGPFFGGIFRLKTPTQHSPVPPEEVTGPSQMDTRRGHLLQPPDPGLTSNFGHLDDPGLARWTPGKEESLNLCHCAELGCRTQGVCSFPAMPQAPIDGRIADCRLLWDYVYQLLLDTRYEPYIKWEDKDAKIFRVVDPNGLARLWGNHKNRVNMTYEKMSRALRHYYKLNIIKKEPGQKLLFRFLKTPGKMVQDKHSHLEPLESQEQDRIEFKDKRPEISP
Procedure, shortened: as §1

ELF5 = target: T11, ELF5 (Homo sapiens, UniProt Q9UKW6-2 1-255)
T11 sequence: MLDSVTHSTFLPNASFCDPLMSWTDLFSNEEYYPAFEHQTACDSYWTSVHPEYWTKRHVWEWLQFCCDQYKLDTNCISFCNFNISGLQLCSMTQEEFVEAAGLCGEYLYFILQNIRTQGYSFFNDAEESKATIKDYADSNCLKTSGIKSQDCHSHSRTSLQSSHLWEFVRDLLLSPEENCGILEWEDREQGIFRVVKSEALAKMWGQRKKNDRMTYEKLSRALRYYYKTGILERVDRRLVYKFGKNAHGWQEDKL
Procedure, shortened: as §1

ETV3 = target: T12, ETV3 (Homo sapiens, UniProt P41162-2 1-143)
T12 sequence: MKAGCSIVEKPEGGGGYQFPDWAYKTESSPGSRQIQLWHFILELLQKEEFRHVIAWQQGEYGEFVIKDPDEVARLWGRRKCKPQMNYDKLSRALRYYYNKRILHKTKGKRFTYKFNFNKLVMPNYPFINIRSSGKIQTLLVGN
Procedure, shortened: as §1

ETV6 = ETV6 (Homo sapiens, UniProt P41212 1-452)
Procedure, shortened: as §1

CRX = CRX (Homo sapiens, UniProt O43186 1-299)
Procedure, shortened: as §1

Sequence of ETV1 (P50549 whole entry): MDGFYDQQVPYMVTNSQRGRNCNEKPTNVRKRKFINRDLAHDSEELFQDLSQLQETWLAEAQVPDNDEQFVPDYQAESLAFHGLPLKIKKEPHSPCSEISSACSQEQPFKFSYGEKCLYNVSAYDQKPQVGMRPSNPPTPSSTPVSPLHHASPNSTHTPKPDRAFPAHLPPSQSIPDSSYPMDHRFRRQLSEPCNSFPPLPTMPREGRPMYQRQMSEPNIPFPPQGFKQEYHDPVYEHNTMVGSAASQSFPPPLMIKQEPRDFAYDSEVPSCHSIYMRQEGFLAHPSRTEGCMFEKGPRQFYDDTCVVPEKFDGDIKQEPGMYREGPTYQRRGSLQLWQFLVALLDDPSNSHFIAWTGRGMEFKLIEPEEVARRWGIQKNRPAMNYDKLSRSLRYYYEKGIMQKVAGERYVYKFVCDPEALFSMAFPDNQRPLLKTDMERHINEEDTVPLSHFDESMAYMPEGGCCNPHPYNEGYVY
Sequence of ELF4 (Q99607 whole entry): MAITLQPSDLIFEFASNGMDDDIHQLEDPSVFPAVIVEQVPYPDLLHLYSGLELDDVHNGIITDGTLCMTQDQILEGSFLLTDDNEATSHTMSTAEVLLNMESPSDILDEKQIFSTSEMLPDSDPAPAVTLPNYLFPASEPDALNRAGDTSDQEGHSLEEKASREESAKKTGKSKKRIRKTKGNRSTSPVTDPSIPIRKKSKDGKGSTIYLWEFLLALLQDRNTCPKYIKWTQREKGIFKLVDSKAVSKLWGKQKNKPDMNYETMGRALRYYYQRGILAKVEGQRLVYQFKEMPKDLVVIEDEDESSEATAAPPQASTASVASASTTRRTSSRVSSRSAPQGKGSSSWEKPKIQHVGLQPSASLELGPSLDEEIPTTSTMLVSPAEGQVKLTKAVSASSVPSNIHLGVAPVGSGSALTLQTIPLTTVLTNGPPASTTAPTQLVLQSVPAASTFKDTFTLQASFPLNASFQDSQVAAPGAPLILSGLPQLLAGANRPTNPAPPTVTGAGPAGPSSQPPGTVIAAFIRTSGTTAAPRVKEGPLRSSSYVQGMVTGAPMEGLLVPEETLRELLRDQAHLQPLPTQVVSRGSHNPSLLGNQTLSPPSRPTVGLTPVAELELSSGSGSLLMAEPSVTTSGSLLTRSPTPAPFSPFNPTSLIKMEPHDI
Sequence of ETV5 (P41161 whole entry): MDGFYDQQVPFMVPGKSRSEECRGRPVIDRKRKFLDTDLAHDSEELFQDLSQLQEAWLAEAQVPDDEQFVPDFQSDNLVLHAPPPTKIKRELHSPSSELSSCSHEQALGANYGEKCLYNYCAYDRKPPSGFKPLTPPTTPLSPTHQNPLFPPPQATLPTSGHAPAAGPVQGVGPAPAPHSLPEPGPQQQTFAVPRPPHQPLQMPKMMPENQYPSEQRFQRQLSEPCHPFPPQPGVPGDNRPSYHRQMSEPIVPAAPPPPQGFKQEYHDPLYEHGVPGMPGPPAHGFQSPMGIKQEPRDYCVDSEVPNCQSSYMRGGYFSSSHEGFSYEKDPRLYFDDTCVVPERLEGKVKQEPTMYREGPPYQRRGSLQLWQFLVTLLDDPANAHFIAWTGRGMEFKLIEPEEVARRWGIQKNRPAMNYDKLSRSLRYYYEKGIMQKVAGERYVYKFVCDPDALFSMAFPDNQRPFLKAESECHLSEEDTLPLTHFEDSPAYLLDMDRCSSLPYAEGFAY
Sequence of ETV6 (P41212 whole entry): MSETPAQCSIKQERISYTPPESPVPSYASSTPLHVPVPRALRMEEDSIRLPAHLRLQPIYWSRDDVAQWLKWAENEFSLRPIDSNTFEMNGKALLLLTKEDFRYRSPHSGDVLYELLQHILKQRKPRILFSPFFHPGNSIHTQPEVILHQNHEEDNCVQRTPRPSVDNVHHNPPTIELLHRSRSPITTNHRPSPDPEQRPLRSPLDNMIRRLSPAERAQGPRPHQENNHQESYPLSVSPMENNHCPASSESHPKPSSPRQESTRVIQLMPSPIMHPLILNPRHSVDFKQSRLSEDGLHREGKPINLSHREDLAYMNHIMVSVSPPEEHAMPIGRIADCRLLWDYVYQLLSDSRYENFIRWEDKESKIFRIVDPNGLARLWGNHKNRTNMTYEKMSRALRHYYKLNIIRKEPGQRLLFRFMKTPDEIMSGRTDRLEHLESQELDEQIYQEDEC
Sequence of CRX (O43186 whole entry): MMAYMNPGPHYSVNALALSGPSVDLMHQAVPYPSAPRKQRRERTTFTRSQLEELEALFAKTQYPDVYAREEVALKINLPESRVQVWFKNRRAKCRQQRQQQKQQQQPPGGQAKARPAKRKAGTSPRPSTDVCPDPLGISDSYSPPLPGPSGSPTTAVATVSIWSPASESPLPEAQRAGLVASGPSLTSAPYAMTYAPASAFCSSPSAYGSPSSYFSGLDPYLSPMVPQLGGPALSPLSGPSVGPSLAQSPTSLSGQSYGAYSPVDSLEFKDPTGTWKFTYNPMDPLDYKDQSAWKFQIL

Sequence	binding signal (FEV)	binding signal (ETV5)	binding signal (SPIC)	binding signal (ELF4)	binding signal (ELK4)	binding signal (ETV2)	binding signal (ELF3)	binding signal (ETV1)	binding signal (ERF)	binding signal (ETV3L)	binding signal (ETS2)	binding signal (SPDEF)	binding signal (ETV7)	binding signal (ELF5)	binding signal (ETV3)	binding signal (ETV6)	binding signal (CRX)
CCGCCG	1.55 fold enrichment (6-mer frequency, TF over GST control)	1.25 fold enrichment (6-mer frequency, TF over GST control)	1.22 fold enrichment (6-mer frequency, TF over GST control)	1.29 fold enrichment (6-mer frequency, TF over GST control)	1.27 fold enrichment (6-mer frequency, TF over GST control)	1.11 fold enrichment (6-mer frequency, TF over GST control)	1.23 fold enrichment (6-mer frequency, TF over GST control)	1.25 fold enrichment (6-mer frequency, TF over GST control)	1.18 fold enrichment (6-mer frequency, TF over GST control)	1.2 fold enrichment (6-mer frequency, TF over GST control)	1.22 fold enrichment (6-mer frequency, TF over GST control)	1.34 fold enrichment (6-mer frequency, TF over GST control)	1.2 fold enrichment (6-mer frequency, TF over GST control)	1.31 fold enrichment (6-mer frequency, TF over GST control)	1.31 fold enrichment (6-mer frequency, TF over GST control)	1.23 fold enrichment (6-mer frequency, TF over GST control)	
CTATGT	1.09 fold enrichment (6-mer frequency, TF over GST control)	1.01 fold enrichment (6-mer frequency, TF over GST control)	1.01 fold enrichment (6-mer frequency, TF over GST control)	1.18 fold enrichment (6-mer frequency, TF over GST control)	1.15 fold enrichment (6-mer frequency, TF over GST control)	1.14 fold enrichment (6-mer frequency, TF over GST control)	1.23 fold enrichment (6-mer frequency, TF over GST control)	1 fold enrichment (6-mer frequency, TF over GST control)	1.08 fold enrichment (6-mer frequency, TF over GST control)	1.06 fold enrichment (6-mer frequency, TF over GST control)	1.16 fold enrichment (6-mer frequency, TF over GST control)	1.12 fold enrichment (6-mer frequency, TF over GST control)	1.3 fold enrichment (6-mer frequency, TF over GST control)	1.1 fold enrichment (6-mer frequency, TF over GST control)	1.15 fold enrichment (6-mer frequency, TF over GST control)		
TCAATG	1.03 fold enrichment (6-mer frequency, TF over GST control)	1.02 fold enrichment (6-mer frequency, TF over GST control)	1.09 fold enrichment (6-mer frequency, TF over GST control)	1.06 fold enrichment (6-mer frequency, TF over GST control)	1.04 fold enrichment (6-mer frequency, TF over GST control)	1.05 fold enrichment (6-mer frequency, TF over GST control)	1.03 fold enrichment (6-mer frequency, TF over GST control)	1.15 fold enrichment (6-mer frequency, TF over GST control)	1.11 fold enrichment (6-mer frequency, TF over GST control)	1.05 fold enrichment (6-mer frequency, TF over GST control)	1.06 fold enrichment (6-mer frequency, TF over GST control)	1.12 fold enrichment (6-mer frequency, TF over GST control)			1.06 fold enrichment (6-mer frequency, TF over GST control)	1.05 fold enrichment (6-mer frequency, TF over GST control)	1.02 fold enrichment (6-mer frequency, TF over GST control)
